An excerpt weighted towards active compounds, which were near 10% of everything screened.
Pf growth 96h – P. falciparum growth inhibition at 96 hours | P. falciparum luciferase reporter growth, 96 h | Potency, µM (top dose mostly 28.7 µM), for the others: top-dose activity change, negative = inhibition, most hits filed as inhibitors | 320,000 tested, 6.9% active; active = well fitted inhibition curve with a large enough effect; inconclusive = small, poorly fitted or top-dose-only effect, or another doubt; inactive = no such curve, though single readings can be large or run the other way; note: % is set by controls: 0 for no effect and ±100 for the full control effect
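Compounds incubated with erythrocytes infected by luciferase-expressing P. falciparum (2% hematocrit, 0.05% parasitemia final) for 96 hours, 37 C in 5% CO2. Growth inhibition scored as decreased luciferase luminescence.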
NS1 inh – inhibitors of influenza NS1 protein function; Potency, µM (titrated, usually from 46.1 µM), for inactives: at the highest dose activity, positive = more growth; 270,000 tested, 0.4% active; note: actives are rising curves; nearly all actives have a fitted effect of over 50% in size
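OD600 was taken as the measure of yeast growth restored by compound in an NS1-expressing S. cerevisiae strain. Cells had been washed out of glucose medium and diluted 1:100 into galactose -URA medium, pH 6.0.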
Pf growth 48h – P. falciparum growth inhibition at 48 hours (one generation). P. falciparum luciferase growth in erythrocytes, 48 h. Potency, µM (doses to about 28.7 µM), for the others: at the top dose activity change, negative = inhibition, usual class: inhibitors. 310,000 tested, 5.9% active. AID 504832; active = well fitted inhibition curve with a large enough effect; inconclusive = small, poorly fitted or top-dose-only effect, or another doubt; inactive = no such curve, though single readings can be large or run the other way; note: % is set by controls: 0 for no effect and ±100 for the full control effect
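Read-out is firefly luciferase luminescence from an integrated reporter in P. falciparum, so falling signal marks reduced parasite growth. Infected erythrocytes were at 2% hematocrit and 0.1% parasitemia (final) in Albumax-supplemented RPMI 1640.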
SARS PLpro yeast – SARS-CoV PLP inhibition in yeast; S. cerevisiae expressing SARS-CoV PLpro, growth rescue; Potency, µM (titrated, usually from 32.9 µM), without a hit: at the highest dose activity, positive = growth rescue, hits mostly activators; 330,000 tested, 0.19% active; AID 485353; note: 0% is about no effect; nearly all actives have a fitted effect of over 55% in size
Numbers without * were called inactive; i = inactive; ? = inconclusive; / = no result given; [ ] = another dose, or the depositor's remark. Unless noted, calls come from the whole dose curve. Potency is the fitted concentration of half-maximal effect.

SMILES	Pf growth 96h	NS1 inh	Pf growth 48h	SARS PLpro yeast
Oc1cccnc1CN1CCCCC1	/	-2%	/	/
COc1ccc(-c2ccc(OC)c([C@H]3[C@H]4C=CC[C@@H](C)[C@@H]4C(=O)N3Cc3ccccc3)c2)cc1OC	?	6%	?	3%
COc1ccc(C[C@H]2CN3C(=NC[C@@H]3C)N2CCNC(=O)CCC2CCCCC2)cc1	?	4%	?	0%
COc1ccc(Cl)cc1Nc1nc(-c2sc(NC(=O)c3ccco3)nc2C)cs1	5.9µM*	12%	15µM*	-2%
CCOc1ccc(NC(=O)NC(C)CC)cc1 (stereo unspecified)	9.3µM*	/	24%	13%
CC(=O)c1ccc(OCc2cc(C(=O)N(C)CCOc3ccc(C)cc3)no2)cc1	18%	-14%	10%	-7%
C=CC[N+]1([C@H]2C[C@H]3[C@@H]4CC[C@H]5C[C@H](O)[C@@H](N6CCOCC6)C[C@]5(C)[C@H]4CC[C@]3(C)[C@H]2OC(C)=O)CCCC1	4.3µM*	/	6.7µM*	/
CC(C)(C)NC(=O)c1ccc(Sc2ccccc2)c([N+](=O)[O-])c1	?	-9%	10µM*	-5%
COc1ccccc1NS(=O)(=O)c1cc([N+](=O)[O-])ccc1N/N=C/c1sc(N2CCOCC2)nc1-c1ccccc1	?	7%	3.3µM*	21%
COc1ccccc1C(=O)NC(=S)NNC(=O)c1sc2ccccc2c1Cl	?	25%	26%	-27%
Cc1ccc(OCc2nnc(SCC(=O)c3ccccc3)n2Cc2ccco2)cc1	20%	-7%	?	-6%
CNc1nc(N)c([N+](=O)[O-])c(NCC2CCCO2)n1 (stereo unspecified)	-3%	1%	2.1µM*	0%
Cc1cc2c(NC(=O)Nc3ccc(C(C)(C)C)cc3)cccc2nn1	12µM*	11%	?	0%
O=C(Cc1ccc(Cl)cc1)Oc1cccc2cccnc12	2.6µM*	?	0%	-136%
O=C(CCc1nnc2ccc(NCc3ccccc3Cl)nn12)NC1CCCCC1	19%	0%	?	-11%
COc1ccc(CC(=O)Nc2nc(C)cs2)cc1	?	/	37%	0%
COc1ccccc1NS(=O)(=O)c1ccc(N/N=C/c2c(C)nn(-c3ccccc3)c2N2CCCC2)c([N+](=O)[O-])c1	?	19%	3.3µM*	1%
N[C@@H](Cc1ccccc1)P(=O)(O)O	/	-1%	/	/
CCOC(=O)c1cnc(-n2nc(C)cc2C)nc1N(CC)CC	/	-98%	12µM*	-8%
CCOC(=O)c1cnc(-n2nc(C)cc2C)nc1Nc1ccc(N(C)C)cc1	3.3µM*	-84%	5.2µM*	20%
Cc1c(CN2CCC(CO)(CCOc3ccccc3)CC2)c(=O)n(-c2ccccc2)n1C	?	6%	38%	0%
COc1ccc(Nc2nc(Cl)nc(NCCO)n2)cc1	-29%	18%	0%	7%
O=C(NC1CC(=O)N(c2ccc(Cl)cc2)C1)N1CCN(C(=O)c2ccco2)CC1 (stereo unspecified)	33%	/	3%	-7%
O=C(CCC1CCCCC1)NCCN1C2=NC[C@@H](Cc3ccccc3)N2C[C@H]1Cc1ccc(O)cc1	2.3µM*	1%	?	1%
O=C(Oc1ccc(N(C(=O)c2ccncc2)S(=O)(=O)c2ccc(F)cc2)cc1)c1ccncc1	2%	/	-16%	-6%
SMILES	Pf growth 96h	NS1 inh	Pf growth 48h	SARS PLpro yeast
CCCN1C(=O)/C(=C/c2c(NCCCOCC)nc3c(C)cccn3c2=O)SC1=S	0%	3%	?	1%
C/C=C(\C)C(=O)NCCN1C2=NC[C@H](C(C)C)N2C[C@H]1Cc1ccc(O)cc1	3.3µM*	1%	5%	1%
N/C(=N\OC(=O)C12CC3CC(CC(C3)C1)C2)c1ccncc1	?	-3%	10µM*	4%
CC1CCN(C(=O)C2CCCN(c3ncnc4c3nc3n4CCCCC3)C2)CC1 (stereo unspecified)	9.3µM*	-24%	-22%	?
O=C(c1ccc(S(=O)(=O)c2ccc(F)cc2)c([N+](=O)[O-])c1)N1CCCCCC1	-17%	3%	3.3µM*	?
CCOCCCn1c(=NC(=O)c2ccco2)c(C(=O)OCC)cc2c(=O)n3cccc(C)c3nc21	?	8%	0%	0%
C=CCn1c(SCC(=O)NC(=O)c2cccn2C)nc2ccccc2c1=O	10%	4%	3.7µM*	-1%
COc1ccc2oc(C(=O)OCC(=O)N(C)C3CCS(=O)(=O)C3)c(C)c2c1 (stereo unspecified)	35%	/	20%	-11%
Cc1ccc(-c2nn(-c3ccccc3)cc2C2SCC(=O)N2Cc2ccccc2)o1 (stereo unspecified)	-21%	-50%	10µM*	-15%
COc1ccc2c(c1OC)C[N+]1([O-])CCc3cc4c(cc3C1C2)OCO4 (stereo unspecified)	4.1µM*	-1%	?	3%
Cc1ccc(OCCCCn2cnc3ccccc32)cc1	-1%	/	30%	1%
CC(C)(C)N(NC(=O)Nc1ccc(Cl)c(Cl)c1)C(=O)c1ccccc1	?	12%	12µM*	0%
N#CCN=C(c1ccccc1)c1ccccc1	38%	/	36%	-5%
Cn1c(=O)oc2cc(S(=O)(=O)CCC(=O)N3CCN(c4ccccc4F)CC3)ccc21	?	-2%	-18%	-1%
O=C(Oc1cccc2cccnc12)c1ccc(Br)o1	0%[5.75 µM]	-22%	-2%	2%
COc1ccc(NC(=O)COc2ccccc2C(=O)NCC(c2ccccc2)N(C)C)cc1Cl (stereo unspecified)	13µM*	-3%	?	10%
COc1ccccc1NC(=O)c1oc2ccccc2c1NC(=O)C1CC1	15µM*	-2%	12µM*	7%
COc1ccc(S(=O)(=O)N2CCN(C(=O)COc3ccc(C)c(C)c3)CC2)cc1OC	1%	0%	10µM*	1%
O=C(c1ccc(N2CCCCC2)c([N+](=O)[O-])c1)N1CCN(S(=O)(=O)c2ccccc2)CC1	?	/	12µM*	-5%
CCOc1cccc(-c2nnc3sc(-c4cc(OC)c(OC)cc4OC)nn23)c1	35%	?	1%	2%
O=C1C=C(Nc2ccccc2C(=O)O)c2ccccc2C1=O	0%	-40%	-2%	-11%
Oc1c(Cl)cc(C(c2cc(Cl)c(O)c(Cl)c2)C(c2cc(Cl)c(O)c(Cl)c2)c2cc(Cl)c(O)c(Cl)c2)cc1Cl	/	20%	/	/
CCCCC(=O)Nc1c2c(nn1-c1ccc(C)cc1)CS(=O)(=O)C2	?	-2%	-3%	-1%
CN(C)S(=O)(=O)c1ccc(C(=O)Nc2ccccc2F)cc1	/	0%	11%	-3%
O=[N+]([O-])c1cccnc1Oc1ccc(F)cc1F	?	1%	?	1%
SMILES	Pf growth 96h	NS1 inh	Pf growth 48h	SARS PLpro yeast
CCC(C(=O)Nc1ccc(C(=O)N2CCCC2)cc1)c1ccccc1 (stereo unspecified)	23%	/	-12%	1%
Cc1ccc(Cl)cc1NC(=O)Cn1cc2c(n1)CCCC2	2.1µM*	-83%	/	0%
Cc1cc(C(F)F)n2nc(C(=O)Nc3cccc(C(F)(F)F)c3)nc2n1	?	0%	-27%	3%
COc1ccccc1C(CNC(=O)c1ccc(NS(=O)(=O)c2ccc3c(c2)OCCO3)cc1)N(C)C (stereo unspecified)	12µM*	/	?	-1%
Cc1ccccc1NC(=O)Cn1c(=O)oc2ccccc21	4.1µM*	7%	5%	1%
CCOCCOC(=O)c1[nH]c2c(c1C)C(=O)CC(c1ccccc1)C2 (stereo unspecified)	-1%	-4%	/	1%
